From PubChem
BoNT A protease = blocks Botulinum neurotoxin A light chain protease; inhibition, % at 10 µM; actives 0.17% (n = 360,000); multiplex microsphere protease substrate cleavage, flow cytometry; also: plate controls were buffer without enzyme for full effect and enzyme alone for no effect
SSB-PriA inh = K. pneumoniae PriA-SSBct interaction inhibition; AlphaScreen SSBct-PriA binding, biotinylated peptide; inhibition, % at 33 µM; actives 0.6% (n = 430,000); in the data active = inhibition mostly above about 37%, no sharp cut-off; inactive = mostly below about 20%;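 also: plate controls were negative control peptide for no effect and reference peptide for full effect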
Bead autofluor = compound fluorescence in toxin protease inhibitor counterscreen | fluorescence intensity (no concentration beside the values) | compound autofluorescence counterscreen, microsphere flow cytometry; stronger effect = higher value | AID 624483 | actives 3.1% (n = 360,000); in the data active = fluorescence intensity above about 16000; inconclusive = no clear call, values can overlap the other calls
Anthrax LF prot = anthrax lethal factor protease inhibition; actives 0.12% (n = 360,000); multiplex microsphere protease cleavage assay, LF; inhibition, % at 10 µM; P15917; also: plate controls were buffer without enzyme for full effect and enzyme alone for no effect
Target sequence (P15917 whole entry, looked up): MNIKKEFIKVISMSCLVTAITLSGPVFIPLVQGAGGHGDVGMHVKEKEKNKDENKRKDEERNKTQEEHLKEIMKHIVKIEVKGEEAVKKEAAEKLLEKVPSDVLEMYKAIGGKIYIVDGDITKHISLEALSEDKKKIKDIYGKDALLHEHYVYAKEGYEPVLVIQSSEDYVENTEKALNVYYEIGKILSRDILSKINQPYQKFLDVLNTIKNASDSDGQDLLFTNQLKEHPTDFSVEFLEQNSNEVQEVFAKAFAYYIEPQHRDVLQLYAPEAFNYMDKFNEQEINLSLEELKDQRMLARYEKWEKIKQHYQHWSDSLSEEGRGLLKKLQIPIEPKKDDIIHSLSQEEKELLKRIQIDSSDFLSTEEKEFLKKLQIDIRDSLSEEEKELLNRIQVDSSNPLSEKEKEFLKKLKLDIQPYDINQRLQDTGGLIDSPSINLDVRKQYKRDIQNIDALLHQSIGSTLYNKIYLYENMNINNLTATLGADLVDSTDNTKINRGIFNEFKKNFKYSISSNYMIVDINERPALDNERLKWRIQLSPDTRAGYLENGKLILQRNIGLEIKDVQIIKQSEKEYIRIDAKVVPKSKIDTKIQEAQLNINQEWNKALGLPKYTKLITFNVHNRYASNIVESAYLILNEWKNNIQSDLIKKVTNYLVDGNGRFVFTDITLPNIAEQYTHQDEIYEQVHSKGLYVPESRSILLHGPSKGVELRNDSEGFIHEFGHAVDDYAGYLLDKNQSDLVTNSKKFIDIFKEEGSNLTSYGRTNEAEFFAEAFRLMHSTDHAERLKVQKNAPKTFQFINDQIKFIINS
BoNT F protease = inhibitors of Botulinum neurotoxin F light chain protease. Multiplex microsphere protease cleavage assay, flow cytometry. inhibition, % at 10 µM. actives 0.22% (n = 360,000). AID 588497; in the data active = inhibition above about 35%, passing the limit was not always enough; inconclusive = no clear call, values can overlap the other calls; also: plate controls were buffer without enzyme for full effect and enzyme alone for no effect
Active calls of the source: *; ? = inconclusive; · = no result given. Sampled rows, rich in hits. Any-hit rate of the full collection: about 3.1%. Rule as the data show it, unless noted: active = inhibition above about 30%; inconclusive = no clear call, values can overlap the other calls; inactive = below that.

SMILES	BoNT A protease	SSB-PriA inh	Bead autofluor	Anthrax LF prot	BoNT F protease
O=C(NC(Nc1cccc2ccccc12)C(Cl)(Cl)Cl)c1cccc([N+](=O)[O-])c1 (stereo not given)	·	32	·	·	·
CCOC(=O)c1nnn(-c2nonc2N)c1CNc1ccccc1	0	-12	5639	0	6
c1ccc(-c2nnc3n2N=C(c2ccc4c(c2)OCO4)CS3)nc1	5	-12	18035*	-1	6
COc1ccc(CN2CCOCC2)cc1Br	?	-1	23516*	0	-1
O=C(CCCn1nnnc1CN1CCOCC1)N1CCC(c2ccc(F)cc2)C1 (stereo not given)	0	39*	5805	4	-6
O=C(CCS(=O)(=O)c1ccc(Cl)cc1)N1CCN(c2ccc(F)cc2)CC1	·	3	·	·	·
CCCC(=O)NC(C)C(c1cccs1)N1CCN(C)CC1 (stereo not given)	0	-15	10835	-6	3
Nc1ccc2ncccc2c1	?	11	17386*	-20	17
O=C(Cc1cccc(C(F)(F)F)c1)N1CCN(c2cc3c(nn2)CCCC3)CC1	·	-6	·	·	·
CCOC(=O)c1cc(-c2ccc(OC)cc2F)nc2c1c(C)nn2CCC#N	?	-32	25362*	-4	-5
COc1ccc(CN2C(=O)N(Cc3ccc(F)cc3Cl)c3ccccc3S2(=O)=O)cc1	·	-8	·	·	·
O=S(=O)(c1ccc(F)cc1)N1CCSC1c1cccc(OCc2ccccc2)c1 (stereo not given)	·	8	·	·	·
COc1cccc(NC2=Nc3cccc4cccc2c34)c1	0	41*	2142	-3	-4
COc1ncc(NC(=O)CNC(=O)c2ccccc2)cn1	·	-14	·	·	·
COc1ccc(NC(=O)[C@H](COCc2ccccc2)NC(=O)OC(C)(C)C)cc1	0	-8	9750	0	-1
O=C(NCCn1ccc(-c2ccccn2)n1)Nc1cccs1	·	-5	·	·	·
CSc1ccccc1C(=O)NCCn1ncc2c(=O)n(Cc3ccccc3F)cnc21	·	-7	·	·	·
Cc1cc(NS(=O)(=O)c2ccc(NC(=O)COc3ccccc3Cl)cc2)no1	-4	1	24447*	-4	-9
O=C(c1ccc(Cl)cc1)c1oc2ccccc2c1CS(=O)(=O)c1ccccc1	0	-15	22160*	-4	1
O=C(NC[C@H](O)c1cccc2ccccc12)C(=O)Nc1ccc2c(c1)OCO2	·	0	·	·	·
CCCCn1c(NC(=O)c2ccccc2)c(S(=O)(=O)c2ccc(C)cc2)c2nc3ccccc3nc21	·	54*	·	·	·
NNC(=O)c1oc2nc(-c3ccccc3)cc(-c3ccccc3)c2c1N	-3	2	16851*	-7	29
CC(Sc1nc2ccccc2[nH]1)C(=O)O (stereo not given)	1	-1	23428*	1	5
O=C(Nc1cc(C(F)(F)F)cc(C(F)(F)F)c1)c1ccc(Cn2cc(C(F)(F)F)ccc2=O)cc1	?	-13	20069*	0	-3
O=C(Nc1ccccc1OC(F)F)c1ccccc1	0	-17	8328	1	0
SMILES	BoNT A protease	SSB-PriA inh	Bead autofluor	Anthrax LF prot	BoNT F protease
CCOC(=O)/C(=N\Nc1cc(C(F)(F)F)ccc1Cl)N(CC)CC	0	·	20400*	-8	-3
CN1CCC(OC(=O)c2ccc(Br)cc2)CC1	3	0	21548*	-1	5
COC(=O)c1ccc(/C=C/C(=O)c2ccc(OC)c(OC)c2)cc1	-1	12	3525	-10	-12
CC(C)c1cc(C(C)C)c(C(C)C)c([N+](=O)[O-])c1N	·	35*	·	·	·
Cc1oc(-c2ccc(Cl)cc2)nc1CS(=O)CC(=O)N1CCC2(CC1)OCCO2 (stereo not given)	0	-12	?	-18	-3
Cc1ccc(NC(=O)C2CN(S(C)(=O)=O)C2)cc1F	·	-2	·	·	·
O=C(NCCOc1ccccc1)NCC1CCN(C(=O)c2cc3ccccc3o2)CC1	·	-6	·	·	·
CCCN1CCCc2cc(CCNC(=O)C(=O)Nc3cc(F)ccc3F)ccc21	·	35	·	·	·
CSc1ccccc1C(=O)Nc1cc(C)cc(C)c1	0	-16	2436	0	12
O=C(O)c1cc(N/N=C/c2ccc3c(c2)OCO3)ccc1Cl	1	·	4708	0	-3
Cc1nnc(SCC(=O)N2CCN(Cc3ccccc3)CC2)s1	-1	2	10928	2	-2
CCOC(=O)N1CCN(C2CC(=O)N(CCc3ccc(OC)c(OC)c3)C2=O)CC1 (stereo not given)	·	-17	·	·	·
Cc1cc(C(=O)Nc2sc3c(c2C#N)CCC3)no1	2	-15	22362*	-1	0
OC(CNCCC1C=Nc2ccccc21)Cn1c2ccc(Cl)cc2c2cc(Cl)ccc21 (stereo not given)	-3	65*	8483	-13	-46
CC1CN(C(=O)CN2C(=O)NC3(CCCCCC3)C2=O)CC(C)O1 (stereo not given)	-2	-6	24732*	-3	-4
CCOCCCNC(=O)C1c2ccccc2C(=O)N2CCc3ccccc3C12 (stereo not given)	1	-9	16166*	-2	0
COc1ccccc1-c1nn2c(-c3ccco3)nnc2s1	3	-2	21284*	2	4
O=C(/C=C/c1cccc([N+](=O)[O-])c1)n1nnc2ccccc21	·	-10	·	·	·
O=C(NCCS(=O)(=O)N1CCN(CCc2ccccc2)CC1)c1ccco1	·	-3	·	·	·
Cc1cc(C)c(NC(=O)CSc2nnc(Cc3cccn3C)n2-c2ccc(F)cc2)c(C)c1	-3	16	25100*	-2	-7
O=C(NC[C@@](O)(c1cccs1)C1CC1)c1c(F)cccc1Cl	·	-9	·	·	·
Cc1ccc(NC(=O)CSC2=C(C#N)C(c3ccc4c(c3)OCO4)CC(=O)N2)cc1C (stereo not given)	2	7	22137*	-7	4
CCN(CC)c1ccc(/C=N/Nc2ccccc2)c(O)c1	2	·	22767*	-2	0
CCOc1ncccc1C(=O)Nc1c(C)nc2sc(C)c(C)n2c1=O	·	1	·	·	·
O=C(NCCc1cccs1)C1CCCN1c1nc2ccccc2o1 (stereo not given)	·	-15	·	·	·
SMILES	BoNT A protease	SSB-PriA inh	Bead autofluor	Anthrax LF prot	BoNT F protease
CSc1ccccc1NC(=S)Nc1ccccc1C(F)(F)F	0	-12	19907*	-1	1
COC(=O)CCC(=O)Nc1ccc(S(=O)(=O)Nc2cc(OC)nc(OC)n2)cc1	-2	1	3679	-3	-3
O=C1c2[nH]nc(-c3ccccc3O)c2C(c2cccc(Cl)c2)N1CC1CCCO1 (stereo not given)	2	17	22113*	1	3
Cc1ccc2cccnc2c1Cl	·	21	·	·	·
Cn1c(C(=O)c2ccccc2)nc2ccccc21	1	-16	3540	5	13
CCCN(CCC)S(=O)(=O)c1ccc2c(c1)CCCN2C(C)=O	-1	-17	3333	-1	-6
C=CCn1c(COc2ccc(Cl)c3cccnc23)nnc1SC(F)F	·	-8	·	·	·
